Data on 94 molecules can be found in ChEMBL document CHEMBL3988442, “University of Dundee, Small-Polar-MMV Screening Library” (2021).

Out of some 48,000 compounds screened, about 13,000 (27%) showed an effect of 50% or more. This is one part of the list.

The experiment deals with Wolbachia pipientis. Kind of experiment: Anti-Wolbachia Cell-Based Screen. In kind it is functional. Details: scale not given: in the data most compounds retested in dose-response had high values. Particulars: 5 µM.
Regarding `CC(O)CN1CCN(Cc2nnc(C3CC3)o2)CC1` (centres undefined), the “Percent Effect” value is recorded as 3.93%. The same measure for `CN(C)CCN1CCOC2(CCN(c3nccs3)CC2)c2ccccc21`: -12.88%; for `CS(=O)(=O)CC1CCCN(c2ncnc3c2Cc2ccccc2OC3)C1` (centres undefined): 8.787%.

As for `Cc1ncnc2c1CCN(CC(=O)N(C)C)CC2.O=C(O)C(F)(F)F`, the “Percent Effect” value is on record as 112%. Take `CN(CCn1ccc2ccccc21)C(=O)Cc1n[nH]c(=O)[nH]1`: the “Percent Effect” value is 0.08952%. In the case of `Cc1nccn1CC1CCCN(C(=O)Cc2ccsc2)C1` (centres undefined), the “Percent Effect” value was found to be 91.27%. Turning to `Cc1cc(-c2ccc(=O)n(C3CCN(C(=O)C4CCC4)CC3)n2)c(C)o1`, the “Percent Effect” value is on record as 91.93%.

`Cc1ccnn1CCC(=O)N(Cc1ccsc1)CC(C)C`: the “Percent Effect” value was found to be 6.512%. In the case of `OCCC1CN(c2ncnc3[nH]cnc23)CCN1Cc1ccccc1` (centres undefined) it was -15.48%. `COc1nn(C)cc1C(=O)NCC(=O)Nc1cccnc1`: the “Percent Effect” value was 5.398%. With `COc1ccc(CN2CC[C@H](c3nnc(-c4ccco4)o3)C2)cc1`, the “Percent Effect” value turned out to be 27.76%. In the case of `CC(=O)N(Cc1ccsc1)c1ccccc1` it was -9.96%; in that of `CCOCc1cccc(S(=O)(=O)N2CCSCC2)c1`, 5.017%; in that of `O=C(O)C(F)(F)F.O=C([C@H]1COC[C@H]2CN(C3CCOCC3)C[C@H]21)N1CCCO1`, 2.638%.

As for `Cc1ncc2c(n1)CN(CC(=O)Nc1cc(C)on1)CC2`, the “Percent Effect” value came out at 138%. In the case of `CCN(C)C1COC2(CCN(C(=O)c3cccc(Cl)c3)CC2)C1.O=C(O)C(F)(F)F` (centres undefined) it was -32.01%. In the case of `Cc1noc(C)c1CN1C[C@@H]2CCCO[C@@H]2[C@H](Nc2ccccn2)C1.O=C(O)C(F)(F)F.O=C(O)C(F)(F)F` it was 91.6%; in that of `Cc1nc(CN2C(=O)CC3(CCN(C(N)=O)CC3)c3ccccc32)cs1.O=C(O)C(F)(F)F`, -9.244%. Consider `Cc1nc(C)c(CC(=O)N2C[C@H]3CC[C@@H]2CN(C(=O)N(C)C)C3)c(=O)[nH]1`, for which the “Percent Effect” value is given as -5.688%. The same measure for `COCc1ncc(CN(Cc2ccncc2)Cc2ccc(C)s2)cn1`: 12.8%. `O=C(CN1CCCS(=O)(=O)CC1)NCc1ccccc1F`: the “Percent Effect” value is reported as -8.655%. The same measure for `CCn1nc(C)c(CN(CCOC)C(=O)c2ccccc2N(C)C)c1C`: -7.863%. In the case of `Cn1nccc1C1CCN(Cc2csc(-c3ncccn3)n2)CC1` it was 5.984%; in that of `CC1CN(C)CCN1C(=O)c1ccn(-c2ccccc2)n1` (centres undefined), 92.82%. The same measure for `COCCC(=O)N(CCC#N)c1ccc2c(c1)OCCO2`: 95.73%; for `O=C1CCc2cc(S(=O)(=O)NC(=O)c3ccc4c(c3)CCO4)ccc2N1`: -17.2%; for `COC(=O)c1cccc(S(=O)(=O)Nc2ncc(C)s2)c1`: -16.51%.

Regarding `Cc1ncsc1C(=O)N(C)Cc1cccc(Cl)c1`, the “Percent Effect” value is -11.93%.

Regarding `COc1ccc(S(=O)(=O)N2C[C@H](OC)[C@]3(CCCO3)C2)cc1`, the “Percent Effect” value is reported as 124.9%. Consider `CCN1CC2(CCN(CC3CCCO3)CC2)OC1=O` (centres undefined), for which the “Percent Effect” value is given as -23.86%. The same measure for `Cc1cccc(CN2CCC3(CCC(CC(=O)N(C)C)CC3)CC2)n1.O=C(O)C(F)(F)F`: -48.49%; for `O=C(NC[C@H]1CCCC[C@H]1O)c1ccc2nc(-c3ccco3)[nH]c2c1`: 114.7%; for `O=C(Cc1ccsc1)NCC1OCCc2cn(CC3CC3)nc21` (centres undefined): -4.734%.

With `Nc1nc2c(c(NCc3cnc4c(c3)CCC4)n1)CCNC2`, the “Percent Effect” value came out at 77.65%.

As for `O=C1N(CC2CCCCC2)CCCC1(O)CN1CCc2[nH]ncc2C1` (centres undefined), the “Percent Effect” value is given as -9.247%. As to `COc1cccc(-c2ccnc3nc(N4CCCCC4)[nH]c(=O)c23)c1`, the “Percent Effect” value is 120.5%. Turning to `CNC(=O)C1CCN(C(=O)NCc2ccc(-c3ccn[nH]3)cc2)CC1`, the “Percent Effect” value was determined as 139.8%. The same measure for `Cn1c(CO)cnc1SC1CCCN(c2ccccc2F)C1=O` (centres undefined): -6.766%; for `Cn1cccc1C(=O)N1CC2(CCN(C(=O)c3cccnc3)C2)C1.O=C(O)C(F)(F)F`: 98.8%; for `O=C(CS(=O)(=O)c1ccccn1)NC1CCCc2ccccc21` (centres undefined): 25.59%. In the case of `O=C(NCc1ccc(-n2cncn2)nc1)c1ccoc1` it was 0.1706%. Consider `Cc1cnccc1N1CCCN(C(=O)CCc2n[nH]c(C)c2C)CC1`, for which the “Percent Effect” value was -9.911%. The same measure for `COc1cc(C(=O)O)cc(I)c1OCC(=O)NCCc1ccccc1`: 109.3%. In the case of `CCc1oc(C(=O)NCCc2cc(O)nc(C)n2)cc1CN1CCCC1` it was -0.3531%; in that of `COCc1nnn2c1CN(C(=O)c1ccnnc1)CCC2`, -7.41%; in that of `CC(NC(=O)c1ccc(C(N)=O)cc1)c1cccc(N2CCOC2=O)c1` (centres undefined), 7.135%.

Regarding `CCN(CC)Cc1cnc2n1CCN(Cc1c(C)noc1C)CC2.O=C(O)C(F)(F)F.O=C(O)C(F)(F)F`, the “Percent Effect” value was -10.46%. In the case of `CC(C)c1cc(N[C@@H](CO)C(N)=O)n2nccc2n1`, the “Percent Effect” value is 27.01%. Turning to `CCCNC(=O)N1CCc2ccc(S(=O)(=O)N3CCOCC3)cc2C1`, the “Percent Effect” value was -14.34%. Turning to `COc1cc(CNC(=O)C(C)SC)cc(Br)c1OC` (centres undefined), the “Percent Effect” value is given as 11.13%. In the case of `Cc1cc(C)n(CC(C)NC(=O)C(C)(C)c2ccccc2F)n1` (centres undefined), the “Percent Effect” value is recorded as 6.546%. The same measure for `Cc1nccn1-c1cc(CNC(=O)C2CCC(=O)NC2)ccn1` (centres undefined): -12.56%; for `Cc1nc(CNC(=O)NCC(F)(F)F)oc1C`: 5.267%. In the case of `O=C1CSc2ccc(C(=O)N3CCCC(n4ccnc4)C3)cc2N1` (centres undefined) it was 1.64%; in that of `CCn1ccnc1C1CCN(Cc2c(F)cccc2F)CC1`, 1.845%; in that of `CC(CCS(C)(=O)=O)NC(=O)NCc1ccc2c(c1)CCC2` (centres undefined), 5.194%. Turning to `CCn1c(=O)c2cc(S(N)(=O)=O)ccc2n(CC)c1=O`, the “Percent Effect” value is given as 133.6%.

`CC(Cn1cccn1)NC(=O)NCc1ccc(S(C)(=O)=O)cc1` (centres undefined): the “Percent Effect” value was determined as 102.2%. In the case of `Cc1ccc(-c2ncc(C(=O)N3CCC[C@H](N)C3)c(O)n2)cc1` it was 4.793%; in that of `CC(C)COC(C)C(=O)N1CCN(S(C)(=O)=O)CC1` (centres undefined), -15.22%.

With `Cc1ccc(CNC(=O)Nc2cc(C(F)(F)F)c[nH]c2=O)cn1`, the “Percent Effect” value is 3.357%. As to `COCCn1nc(C(=O)N(C)Cc2cccnc2)ccc1=O`, the “Percent Effect” value is on record as 131.6%. The same measure for `COc1ccc(CN2CCOC[C@H](OCc3ccccc3)C2)cc1`: -4.744%; for `CC(C)c1cc2c(s1)NC(c1ccccn1)NC2=O` (centres undefined): 80.13%. The same measure for `Cc1noc(C(C)C)c1C(=O)NCc1cccc(N(C)C)c1`: -0.3759%; for `COc1cc(C(C)NCc2ncccc2C)ccc1SC(F)F` (centres undefined): -24.97%. In the case of `CCn1ncnc1CN1CCc2[nH]cnc2C1Cc1ccccc1` (centres undefined), the “Percent Effect” value is recorded as -1.907%. As to `CC(OCC(F)(F)F)C(=O)Nc1ccc(-n2cncn2)nc1` (centres undefined), the “Percent Effect” value is recorded as -8.836%. Take `CCCc1nc(C(=O)N2CCN(C(=O)c3ccc(OC)cc3)CC2)cs1`: the “Percent Effect” value is on record as 10.06%.

For `c1cc(-c2c[nH]c([C@@H]3COCCN3CC3CC3)n2)ccn1`, the “Percent Effect” value worked out at -6.01%. Regarding `Cc1noc(CNc2cccc(C(=O)N3CCCC(O)C3)c2)n1` (centres undefined), the “Percent Effect” value is recorded as 7.269%. The same measure for `CCc1nnc(CN(C)Cc2cccc(C(=O)Nc3cnn(C)c3)c2)o1`: -6.481%; for `COc1ccc2c(c1)CC(NCc1cccc(CO)c1)CC2` (centres undefined): -7.175%. In the case of `Cc1ccc(CN2CCN(Cc3ccc4nonc4c3)CC2=O)cc1` it was -11.42%; in that of `COCCn1ccnc1CN(Cc1ccccn1)Cc1sccc1C`, -1.6%. Take `Cc1ccc(F)cc1NS(=O)(=O)c1cc2c(c(C(=O)O)c1)OCCO2`: the “Percent Effect” value turned out to be 117.8%. On to `Cc1noc(NCc2cn(C)nc2-c2cccnc2)n1`, for which the “Percent Effect” value is listed as 76.51%. The same measure for `Cn1ncc2c(NC3CCCN(C(=O)C4CC4)C3)nc(C(C)(C)C)nc21` (centres undefined): 108.6%; for `O=S(=O)(C1CC1)N1CCOC2(CCCN(c3ccccc3)C2)C1` (centres undefined): -6.387%; for `COc1ccc(CNCC2CCN(CCO)CC2)cc1F`: -13.55%.

On to `Cc1nc(-c2cn(CCN)nn2)n(-c2ccc(C(F)(F)F)cc2)n1`, for which the “Percent Effect” value is recorded as -70.01%.

For the molecule `Cc1cc(N2CCN(Cc3ccccc3)CC(O)C2)cc(C)n1` (centres undefined), the “Percent Effect” value was -18.63%. For the molecule `c1coc(-c2nc(CNC3CCC4(CCNCC4)CC3)no2)c1`, the “Percent Effect” value worked out at 99.09%.

Regarding `CC(NC1(CNC(=O)CC2CCCC2)CCOCC1)c1ccccc1` (centres undefined), the “Percent Effect” value was -11.89%. In the case of `CCC1(CO)CCCN(C(=O)c2cc(COc3ccccc3F)[nH]n2)C1` (centres undefined) it was 110.4%; in that of `O=C(O)C(F)(F)F.O=C1COC2(CCN(Cc3ccoc3)CC2)CN1c1ccccc1`, 110.1%.

As to `CCN(Cc1c(F)cccc1F)C(=O)c1ccncc1O`, the “Percent Effect” value was -5.979%. In the case of `Cc1cnc(NC(=O)N2CCCC2)s1` it was 11.08%. Consider `Cc1nc(C)n(CC(C)C(=O)N2CCCN(C3CCCC3)CC2)n1` (centres undefined), for which the “Percent Effect” value is -15.63%. The same measure for `Cc1cncc(C(=O)N2CCC3(CCCN(c4nncs4)C3)C2)c1.O=C(O)C(F)(F)F` (centres undefined): -14.05%. In the case of `Cc1cc2c(=O)n(CCSc3ncn[nH]3)cnc2s1` it was 95.33%.

For the molecule `Cc1ccc(CN2CCc3ncnc(C4CCOC4)c3CC2)s1.O=C(O)C(F)(F)F` (centres undefined), the “Percent Effect” value is -17.37%. In the case of `O=C1CCSCC(C(=O)N2CCN(C3CCCCC3)CC2)N1` (centres undefined) it was 2.707%; in that of `CC(C)NC(=O)N[C@H]1C[C@@H](c2nc(-c3ccc(F)cc3)no2)N(C)C1`, -4.692%.
